Out of some 69,000 compounds screened, about 950 (1.4%) showed an effect of 50% or more. Only a selection was taken, and strong results are over-represented in it overall.
Tested on: Mycobacterium tuberculosis
Assay: Cornell M. t heat shock assay; also: in the data most compounds retested in dose-response had high values
Format: functional, organism-based
Parameters: dose or concentration left out as unconfirmed

Row | Compound | Percent Effect [%]
1 | CC(C)CC(NCc1cscn1)c1ccccn1 (stereo not given) | 27.38
2 | O=C(O)C(F)(F)F.O=C(c1cnccn1)N1C[C@@H](OCc2cccnc2)[C@H]2OCCC[C@H]21 | -23.96
3 | CN(C)CCN1CCC2(CC1)CN(Cc1cccnc1)C(=O)CO2.O=C(O)C(F)(F)F.O=C(O)C(F)(F)F.O=C(O)C(F)(F)F | 8.81
4 | Cc1nc(C2CCNC2)nc2c1CCC(=O)N2C.Cl (stereo not given) | 7.271
5 | COC(C(=O)NCc1c(C)nc2cc(=O)[nH]n2c1C)c1ccccc1 (stereo not given) | 5.148
6 | c1ccc(CCN2CCCC2c2cncc(Nc3nncs3)n2)cc1 (stereo not given) | 99.24
7 | Cn1ccnc1CN1CCC2(CC(=O)N(c3cncnc3)C2)C1.O=C(O)C(F)(F)F (stereo not given) | 8.638
8 | CC(=O)N1CCN(C(=O)c2ccc(-c3cccc(C)c3)[nH]c2=O)CC1 | 14.72
9 | CCC(=O)Nc1ccc2c(c1)C1(CCOCC1)CN2CCOC.O=C(O)C(F)(F)F | 46.17
10 | COc1ccc2c(c1)CN(Cc1ccco1)C(=O)CCN2 | 54.29
11 | Cc1cnn(CC2CN(Cc3nc4ccccc4c(=O)[nH]3)CCO2)c1 (stereo not given) | 8.669
12 | CCCc1cc(NCCn2cccn2)n2nccc2n1 | 70.39
13 | CCCn1cc(-c2cc(-c3cc(CC)n[nH]3)c(C#N)c(N)n2)c(C)n1 | 41.25
14 | CCn1cc(CNc2ccc(N(C)CCOC)cn2)cn1 | 57.45
15 | O=C(O)C(F)(F)F.O=C(O)C(F)(F)F.O=C(O)C(F)(F)F.c1cncc(COCc2cncc3c2CCN(Cc2ccoc2)C3)c1 | 2.729
16 | CN1CCC(c2n[nH]c3ncccc23)C1.O=CO (stereo not given) | 50.56
17 | Cc1ccc(S(=O)(=O)Nc2ccc(N3CCSCC3)c(C(=O)O)c2)s1 | -1.51
18 | CN(Cc1n[nH]c2c1CCCC2)c1nc(C2CC2)nc2c1CCNCC2 | 1.399
19 | COC1COC2(CCN(CC3CC3)CC2)C1.O=C(O)C(F)(F)F (stereo not given) | -5.009
20 | CC(C)(C)CN1CC(O)CN(C(=O)c2cccc(C(F)(F)F)c2)CC1=O (stereo not given) | 51.48
21 | Cc1nc(N2CCCC2)nc2c1CCN(Cc1ccco1)CC2.O=C(O)C(F)(F)F | 66.31
22 | Cn1cc(CN2CC[C@]3(C[C@H](Oc4ccccn4)CO3)C2)cn1.O=C(O)C(F)(F)F.O=C(O)C(F)(F)F | 21.89
23 | Cn1ccc(C(=O)N2CCC[C@]3(C[C@@H](OCc4ccccn4)CO3)C2)n1.O=C(O)C(F)(F)F | -3.608
24 | CCCS(=O)(=O)NCCn1ccc(-c2cccs2)n1 | -4.478

Row | Compound | Percent Effect [%]
25 | O=C(C1NCCc2[nH]cnc21)N1CCC2(C=Cc3ccccc32)CC1 (stereo not given) | 4.298
26 | Cn1ncc2c1NC(=O)CC2c1cc(Cl)ccc1F (stereo not given) | -20.48
27 | CC(C)CC(NCc1cccs1)c1ccccn1 (stereo not given) | 99.48
28 | C[C@H]1CN(CC2CCOCC2)C[C@@]12CCN(Cc1cccnc1)C2=O.O=C(O)C(F)(F)F.O=C(O)C(F)(F)F | 4.288
29 | Cc1ccc(CN(Cc2nc3c(cnn3C)c(=O)[nH]2)C(C)C)s1 | -2.161
30 | CC1CCN(C(=O)C2(Cc3cc(C4CCOC4)no3)CCNCC2)CC1.Cl (stereo not given) | 3.404
31 | O=C(NCC1CC1)C1CN(c2ncccn2)Cc2ccnn2C1.O=C(O)C(F)(F)F.O=C(O)C(F)(F)F (stereo not given) | 12.91
32 | CC(C)CCN1C2(CCN(Cc3nccs3)C2)c2ccccc2S1(=O)=O.O=C(O)C(F)(F)F (stereo not given) | 47.98
33 | CC(Cn1cccn1)NCc1ccc(Cl)s1 (stereo not given) | -2.882
34 | O=C(O)C(F)(F)F.O=C(O)C(F)(F)F.O=C1COC2(CCN(CC3CCOCC3)CC2)CN1Cc1ccccn1 | -24.93
35 | COc1ccnc(CN2CCCC(CCc3ccccc3)C2)c1OC (stereo not given) | 22.56
36 | C[S+]([O-])c1nncn1CC(=O)c1ccc(OC(F)F)cc1 (stereo not given) | 27.46
37 | O=C(CSc1nnc(N2CCNCC2)s1)Nc1ccccc1.O=C(O)C(F)(F)F | -1.012
38 | Cc1ncsc1C(=O)NCc1ccnc(OCC(F)(F)F)c1 | -36.25
39 | CC(C)NC(=O)N1CC(=O)c2sc(NC3CCCCC3)nc2C1 | 1.144
40 | O=C(O)c1cc(/C=C/c2cccc3ccccc23)ncn1 | -14.83
41 | O=c1c(-c2ccnc(N3CCCC[C@@H]3CO)n2)cnc2sccn12 | -1.826
42 | Cc1cc(CN(C)CCC(O)c2ccccc2)nn1C (stereo not given) | 0.01185
43 | CN(C)S(=O)(=O)N1CC[C@]2(C[C@@H](Oc3ncccc3F)CO2)C1.O=C(O)C(F)(F)F | 7.547
44 | N#Cc1ccc(NC2CCN(c3ncccn3)CC2)cc1Cl | -23.07
45 | CSc1ncccc1C(=O)N1C[C@H]2CC[C@@H]1CN(C(=O)N(C)C)C2 | -1.597
46 | O=C(O)C(F)(F)F.O=C(c1cccs1)N1C[C@@H]2OCCN(CC3CCCO3)[C@@H]2C1 (stereo not given in full) | -25.16
47 | N[C@@H]1CCC[C@@H](Oc2ccc(F)cc2Oc2ccccc2)[C@@H]1O | -7.942
48 | O=C(Nc1c(N2CCCC2)cccc1N1CCCC1)c1ccccn1 | 104.6

Row | Compound | Percent Effect [%]
49 | O=C(NC1CC1)[C@@H]1C[C@@H]2CCN(Cc3ccoc3)C[C@@H]2O1.O=C(O)C(F)(F)F | 49.9
50 | CSc1[nH]nc(NC(=O)c2cccs2)c1C#N | 104.2
51 | CCCNCc1ncc(C)c(OC)c1C | -10.29
52 | CC[C@@H]1N(Cc2ccc(C)s2)CCC[C@]12CCC(=O)N2C.O=C(O)C(F)(F)F | 1.978
53 | CC(=O)N1CCC(c2nccnc2Nc2cnccn2)CC1 | 19.92
54 | c1ccc2c(CC3CN(Cc4nccs4)CCO3)cccc2c1 (stereo not given) | -8.986
55 | Cl.NCC1CCCCN1C(=O)Cc1cccc(Cl)c1 (stereo not given) | -16.31
56 | Cc1cnc(NC(=O)c2csc(NCC(C)C)n2)s1 | 103.8
57 | CC(C)(C)c1ncc(CNc2ccccc2Cn2cncn2)s1 | -19.95
58 | CCOC1COC2(CCN(Cc3ccc(F)cc3)CC2)C1.O=C(O)C(F)(F)F (stereo not given) | -14.13
59 | COc1ccc(N2CCN(C(=O)Cn3nccc3C)CC2(C)C)cc1 | 16.6
60 | COCCN(C)C1COC2(CCN(Cc3ccccn3)CC2)C1.O=C(O)C(F)(F)F.O=C(O)C(F)(F)F (stereo not given) | -27.77
61 | Cc1nnsc1CN1C[C@H]2CC[C@@H]1CN(Cc1ccccn1)C2 | -2.005
62 | COc1ccc(CN(C(=O)C2CCOCC2)c2ccncc2)cc1 | -4.775
63 | CCCS(=O)(=O)NCc1ncc(C)c(OC)c1C | 51.82
64 | COCc1ccc(C(=O)N2CCC(c3cc4ncc(C)nc4[nH]3)C2)cc1 (stereo not given) | 6.722
65 | Cc1ccn(-c2ccccc2NCc2cscn2)n1 | -34.26
66 | CCc1nnc2n1CCN(Cc1csc(-c3cnn(C)c3)n1)C2 | 103.2
67 | CN1CCOC(CNCc2csc(C3CCCCC3)n2)C1 (stereo not given) | -18.06
68 | O=C(O)C(F)(F)F.O=C(O)C(F)(F)F.c1cc(CO[C@@H]2CC[C@H]3[C@H]2OCCN3CC2CCOCC2)ccn1 | -2.91
69 | O=C(Nc1cnccn1)[C@@H]1C[C@H]2OCC[C@H]2N(Cc2ccsc2)C1.O=C(O)C(F)(F)F | -23.53
70 | Cl.Cn1nc(C2CCN(C(=O)CCN3CCOCC3)CC2)c2cccnc21 | 0.9946
71 | CCCC(=O)NC1CCc2c(ccc(=O)n2Cc2csc(C)n2)C1.O=C(O)C(F)(F)F (stereo not given) | 46.41
72 | C[C@H]1CN(C(=O)c2ccoc2)C[C@@]12CCN(CCN(C)C)C2=O.O=C(O)C(F)(F)F | -17.94

Row | Compound | Percent Effect [%]
73 | CCOc1ccc(C(=O)CC(SC2CCCCC2)C(=O)O)cc1 (stereo not given) | 28.66
74 | O=C(O)C(F)(F)F.c1cc(CN2CCO[C@H]3[C@H](OCC4CCOCC4)CC[C@@H]32)co1 | 4.016
75 | Cc1ccc(CCNc2nc(-c3ccncc3)nc3c2CCNCC3)o1 | 6.799
76 | COC(=O)C(NC(=O)c1ccc(N(C)C)nc1)c1ccccc1 (stereo not given) | 22
77 | OC(CN(Cc1ccccc1)Cc1ccncc1)c1cccs1 (stereo not given) | -1.892
78 | CCC(C)NC(=O)CS(=O)(=O)Cc1nc(-c2cccs2)no1 (stereo not given) | 65.94
79 | Cl.Cl.NCC1[C@H]2CN(Cc3ccccc3F)C[C@@H]12 (stereo not given in full) | -12.63
80 | NCCc1nc(N(Cc2cncs2)C2CC2)c2ccccc2n1 | -30.71
81 | COC(=O)Cn1c(=O)nc2n1C(=O)N(c1ccc(C)cc1)C2 | 3.714
82 | Cc1ccsc1C1CCCCCN1Cc1cn(C)nc1C (stereo not given) | 17.22
83 | CN[C@@H]1CCC[C@@H](Oc2ccccc2Oc2ccc(C)cc2)[C@@H]1O | 50.23
84 | CN(C)[C@@H]1CN(C(=O)Cc2ccsc2)[C@@H]2CCCO[C@H]12.O=C(O)C(F)(F)F | 1.941
85 | COc1cc(C(=O)NS(=O)(=O)c2cncc(Br)c2)cc(Cl)c1OC | -14.73
86 | CCc1[nH]c2c(CNc3nc(C)cc(NC)n3)cc(C)cc2c1C | 100.6
87 | Cc1cc(N2CCC(c3nnc(CN(C)C)n3C3CC3)CC2)ccn1 | -0.4086
88 | COCCN1C(=O)[C@H]2CC[C@@H]1CN(C(=O)CCc1n[nH]c(C)c1C)C2 | 8.165
89 | CCn1ncc(-c2cc(C(F)(F)F)nc(N3CCC(N)CC3)n2)c1C | 23.29
90 | COCCN1CCCC1c1ccnc(-c2ccccc2)n1 (stereo not given) | 20.75
91 | O=C(O)C(F)(F)F.O=C(c1cocn1)N1C[C@H]2CCC[C@@]2(COc2ccccn2)C1 | 21.2
92 | O=C(O)C(F)(F)F.O=C1CC[C@H]2[C@@H](CCN2Cc2ccco2)N1 | 9.652
93 | CCNC(=O)NCc1nn(CCN2CCCC2)c(=O)c2ccccc12 | 41.46
94 | N#Cc1cccc(C(=O)N2CC[C@H]3[C@H]2CCN3CC2CC2)c1.O=C(O)C(F)(F)F | -24.15
95 | COc1ccc(-c2noc(CNC(C)Cn3cccn3)n2)c(OC)c1 (stereo not given) | -27.41

Source: ChEMBL document CHEMBL3988442, “University of Dundee, Small-Polar-MMV Screening Library” (2021)
